Test results as given in article PMC5540273 (PLoS ONE, 2017).

How the values were obtained:
Details in all cases: concentration: 1 μM, replicates: in singlicate; n = 1
PIK3C2G = tested on: PIK3C2G
PIK3CA = tested on: PIK3CA
PIK3CB = tested on: PIK3CB
PIK3CD = tested on: PIK3CD
PIK3CG = tested on: PIK3CG
PIK4CB = tested on: T1, PIK4CB
T1 construct: gene PI4KB

PIKFYVE = tested on: PIKFYVE
PIM1 = tested on: PIM1
PIM2 = tested on: PIM2
PIM3 = tested on: PIM3
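Note: KINOMEscan kinase panel screen.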

Row | Compound | %Inh (PIK3C2G) [%] | %Inh (PIK3CA) [%] | %Inh (PIK3CB) [%] | %Inh (PIK3CD) [%] | %Inh (PIK3CG) [%] | %Inh (PIK4CB) [%] | %Inh (PIKFYVE) [%] | %Inh (PIM1) [%] | %Inh (PIM2) [%] | %Inh (PIM3) [%]
1 | Cl.Cl.NCC(NCc1ccc(-c2ccnc3[nH]ccc23)s1)c1ccccc1 (centres unmarked) [GSK1321565] | 0 | 0 | 19 | 2 | 21 | 4 | 3 | 17 | 0 | 0
2 | COc1cc2c(cc1OCCN1CCNCC1)ncc1c3ccc(C#N)cc3[nH]c21 | 0 | 8 | 0 | 3 | 31 | 33 | 14 | 10 | 92.2 | 52
3 | CN(c1ccc(NC(=O)Nc2cc(C(F)(F)F)ccc2F)cc1)c1ccnc(Nc2ccc(S(N)(=O)=O)cc2)n1 [GW809893] | 39 | 3 | 0 | 30 | 31 | 0 | 0 | 0 | 0 | 0
4 | CCn1c(-c2nonc2N)nc2c(C#CC(C)(C)O)ncc(OCCCCN)c21.O=C(O)C(F)(F)F.O=C(O)C(F)(F)F [GSK507274] | 11 | 0 | 0 | 0 | 0 | 0 | 88 | 69 | 85 | 78
5 | COc1cccc(NC(=O)NC2CCN(c3ccnc(Nc4cc(OC)c(OC)c(OC)c4)n3)C2)c1 (centres unmarked) [GSK1379763] | 0 | 0 | 0 | 51 | 8 | 78 | 0 | 0 | 0 | 0
6 | Cc1ccc(C(=O)N2CC[C@@H](O)C2)cc1-n1c(C)cc(OCc2ccc(F)cc2F)c(Br)c1=O | 0 | 0 | 0 | 0 | 0 | 0 | 28 | 0 | 7 | 1
7 | NCCCC(NC(=O)c1cc(Br)c(-c2ccnc3[nH]ccc23)s1)c1ccccc1.O=C(O)C(F)(F)F.O=C(O)C(F)(F)F (centres unmarked) [GSK1287544] | 0 | 0 | 100 | 0 | 0 | 0 | 0 | 59 | 93 | 22
8 | Cc1ccc(C)c(NC(=O)NC2CCN(c3ccnc(Nc4ccc(F)cc4)n3)C2)c1 (centres unmarked) [GSK1379720] | 0 | 0 | 0 | 8 | 0 | 0 | 0 | 15 | 0 | 0
9 | COc1cc(Nc2nccc(N3CCC(NC(=O)c4cc5ccccc5s4)C3)n2)cc(OC)c1OC (centres unmarked) [GSK1379760] | 0 | 0 | 0 | 14 | 0 | 0 | 6 | 16 | 0 | 3
10 | COc1ccc(CNC(=O)NC2CCN(c3ccnc(Nc4ccc(F)cc4)n3)CC2)cc1 [GSK1379788] | 0 | 0 | 0 | 0 | 0 | 0 | 6 | 0 | 0 | 0
11 | Cl.c1ccc(-c2ccc3c(Nc4ccc5[nH]ccc5c4)ccnc3c2)nc1 [GW440138] | 0 | 0 | 37 | 2 | 0 | 0 | 16 | 0 | 0 | 0
12 | C[C@@H](Oc1cc(-n2cnc3cc(-c4ccnc(NCCS(C)(=O)=O)c4)ccc32)sc1C(N)=O)c1ccccc1Cl [GSK907232] | 0 | 0 | 0 | 39 | 1 | 9 | 0 | 19 | 0 | 27
13 | c1ccc(Oc2ccc(Nc3ccnc4cc(-c5ccc(CNCCN6CCOCC6)o5)ccc34)cc2)nc1 [GW567145] | 0 | 0 | 0 | 0 | 0 | 0 | 50 | 0 | 0 | 0
14 | O=C(Nc1cccc(Oc2ccc3nc(NC(=O)C4CC4)cn3n2)c1)c1ccccc1C(F)(F)F | 0 | 0 | 0 | 0 | 0 | 0 | 0 | 0 | 0 | 0
15 | CC(=O)N1CCN(c2ccc(Nc3nccc(-c4sc(C(C)C)nc4-c4cccc(NS(=O)(=O)c5cccc(Cl)c5)c4)n3)cn2)CC1 [GSK1660437] | 0 | 0 | 13 | 0 | 0 | 0 | 0 | 0 | 0 | 89
16 | CN(C)S(=O)(=O)c1cc(-c2ccc3nccc(-c4cccc(S(N)(=O)=O)c4)c3c2)cnc1N [GSK1669921] | 96 | 100 | 96.6 | 98.8 | 99.9 | 96.5 | 96.6 | 19 | 0 | 12

Row | Compound | %Inh (PIK3C2G) [%] | %Inh (PIK3CA) [%] | %Inh (PIK3CB) [%] | %Inh (PIK3CD) [%] | %Inh (PIK3CG) [%] | %Inh (PIK4CB) [%] | %Inh (PIKFYVE) [%] | %Inh (PIM1) [%] | %Inh (PIM2) [%] | %Inh (PIM3) [%]
17 | c1ccc(-c2n[nH]cc2Nc2ccnc3ccccc23)nc1 [GW694077] | 15 | 0 | 0 | 0 | 14 | 95.7 | 0 | 81 | 7 | 79
18 | COc1ccc(Nc2nccc(NCCNC(=O)c3cc4ccccc4s3)n2)cc1 [GSK1379896] | 0 | 0 | 32 | 0 | 0 | 0 | 0 | 8 | 0 | 2
19 | Cc1ccc(F)c(C(=O)Nc2cccc(-c3nn4ccccc4c3-c3ccnc(Nc4cccc(F)c4)n3)c2)c1F [GSK361061] | 0 | 0 | 0 | 0 | 0 | 0 | 0 | 24 | 0 | 7
20 | Cc1cccc(NC(=O)Nc2ccc(Oc3ncnc4ccn(C)c34)cc2)c1 | 0 | 0 | 0 | 0 | 0 | 0 | 40 | 0 | 0 | 0
21 | Nc1ncc(-c2ccc3nccc(-c4ccncc4)c3c2)cc1S(=O)(=O)N1CCOCC1 [GSK1627798] | 99.1 | 100 | 77 | 94.1 | 99.5 | 96.1 | 0 | 0 | 0 | 0
22 | Cl.Cl.NCC(NC(=O)c1cc(-c2ccccc2)c(-c2ccnc3[nH]ccc23)s1)c1ccccc1 (centres unmarked) [GSK1321561] | 0 | 0 | 0 | 0 | 4 | 0 | 0 | 0 | 0 | 0
23 | O=C(Nc1n[nH]c2cc(-c3ccoc3)ccc12)C1CC1 [SB-738481] | 0 | 0 | 13 | 5 | 12 | 8 | 1 | 0 | 0 | 0
24 | COC(=O)Nc1nc2ccc(Oc3ccc(NC(=O)Nc4cc(C(F)(F)F)ccc4F)cc3)cc2n1C.Cl [GW692089] | 4 | 0 | 0 | 0 | 0 | 0 | 6 | 0 | 24 | 0
25 | CN1CCN(CCCNc2nccc(-c3c(-c4ccc(F)cc4)nn4cc(C(F)(F)F)ccc34)n2)CC1 [GW621581] | 3 | 0 | 0 | 10 | 0 | 1 | 95.6 | 10 | 0 | 0
26 | Cc1ccc(C(=O)Nc2ccc(Nc3ccnc4cc(-c5nccs5)ccc34)cc2O)cc1.Cl [GW494702] | 23 | 0 | 0 | 0 | 0 | 30 | 0 | 0 | 6 | 0
27 | O=C(Nc1n[nH]c2nc(-c3ccc(O)cc3)ccc12)C1CC1 [SB-710363] | 0 | 0 | 0 | 0 | 2 | 20 | 0 | 45 | 89 | 81
28 | CN(C)Cc1ccc(-c2ccc3c(Nc4ccc(Oc5ccccn5)cc4)ccnc3c2)o1 [GW567148] | 0 | 0 | 0 | 0 | 0 | 0 | 0 | 0 | 0 | 0
29 | COc1cccc(C2=C(Nc3ccc(Cl)c(C(=O)O)c3)C(=O)NC2=O)c1 [SB-390769] | 100 | 10 | 93.3 | 0 | 0 | 0 | 21 | 0 | 0 | 0
30 | CCS(=O)(=O)c1ccc(OC)c(Nc2nccc(-c3c(-c4cccc(NC(=O)c5c(F)cccc5F)c4)nn4ncccc34)n2)c1 [GSK326180] | 0 | 0 | 0 | 0 | 3 | 7 | 0 | 0 | 0 | 0
31 | CCn1c(-c2nonc2N)nc2c(C#CC(C)(C)O)nc(OC[C@H](N)c3ccccc3)cc21 [GSK943949] | 11 | 0 | 0 | 0 | 0 | 0 | 60 | 0 | 23 | 0
32 | Cn1cc(-c2ccc3c(c2)CCN3C(=O)Cc2cccc(Cl)c2)c2c(N)ncnc21 [GSK2606590] | 0 | 0 | 15 | 0 | 39 | 0 | 0 | 31 | 0 | 8
